Screens as filed in PubChem BioAssay.
This excerpt belongs to a sample that is enriched for hits.
IMPase Li inh: IMPase inhibition in cells with lithium potentiation | 0.35% of 210,000 active | Potency, µM (series often up to 59.4 µM), usual class: inhibitors | CHO-M1 cells, IP1 TR-FRET (IP-One), carbachol + lithium;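 note: IP1 builds up when IMPase is blocked and the TR-FRET signal falls; nearly all actives have a fitted effect of over 50% in size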
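CHO-M1, 2000 cells/well, 16–30 h culture; cpd + low Li+, 30 min 37C; lysis with d2-IP1/Eu-anti-IP1 Ab, 10 min RT; TR-FRET 665/620 ratio and 620 channel; AC50 via Hill.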
NPSR antag: neuropeptide S receptor (human) antagonism, cAMP; Q6W5P4; CHO-NPSR cells, cAMP TR-FRET, antagonist mode; Potency, µM (series often up to 38.3 µM), most hits filed as inhibitors; 1% of 220,000 active; note: nearly all actives have a fitted effect of over 50% in size
ERK EGF block: EGF-driven ERK pathway inhibition; HEK293-V1b, EGF-stimulated phospho-ERK AlphaScreen; Potency, µM (top dose mostly 11.5 µM), most hits filed as inhibitors; 0.41% of 130,000 active; note: nearly all actives have a fitted effect of over 55% in size
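HEK293 cells stably expressing V1b receptor, serum-reduced (1% FBS) overnight, got compound for 30 min at 37C, then 25 nM EGF for 5 min. Lysate phospho-ERK read by AlphaScreen SureFire; AC50 from Hill fits.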
c-Raf inh: c-Raf inhibition, ERK pathway follow-up; AID 1728; activity change, negative = inhibition, % at 76.9 µM; shares compounds with ERK EGF block; c-Raf kinase inhibition, homogeneous biochemical assay; 70 tested, under 10 active
Target sequence (P04049 whole entry, looked up): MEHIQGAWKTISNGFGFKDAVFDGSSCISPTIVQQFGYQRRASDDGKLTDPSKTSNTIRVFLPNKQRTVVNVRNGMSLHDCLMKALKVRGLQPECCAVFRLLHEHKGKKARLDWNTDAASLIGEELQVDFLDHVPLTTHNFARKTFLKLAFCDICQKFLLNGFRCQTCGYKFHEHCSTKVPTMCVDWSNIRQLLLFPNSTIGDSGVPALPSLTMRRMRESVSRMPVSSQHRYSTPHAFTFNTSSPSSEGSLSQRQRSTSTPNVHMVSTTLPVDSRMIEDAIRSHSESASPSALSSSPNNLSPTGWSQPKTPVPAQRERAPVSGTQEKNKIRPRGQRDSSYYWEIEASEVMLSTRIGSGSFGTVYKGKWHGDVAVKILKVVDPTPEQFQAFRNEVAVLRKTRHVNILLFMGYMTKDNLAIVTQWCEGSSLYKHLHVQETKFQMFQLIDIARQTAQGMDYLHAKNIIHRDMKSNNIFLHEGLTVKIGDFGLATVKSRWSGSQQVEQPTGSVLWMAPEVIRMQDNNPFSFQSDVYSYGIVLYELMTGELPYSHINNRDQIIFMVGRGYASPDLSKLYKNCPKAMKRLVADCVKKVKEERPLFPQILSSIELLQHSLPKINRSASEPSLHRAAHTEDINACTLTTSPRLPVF
MEK inh: blocks human MEK1 kinase activity in ERK pathway follow-up; Potency, µM (top dose mostly 76.9 µM), actives largely listed as inhibitors; shares compounds with ERK EGF block; homogeneous MEK kinase activity assay, ERK pathway; AID 1732; 70 tested, under 10 active
A number is an active result; – = inactive; ? = inconclusive; · = not tested or not shown; ! = not confirmed by another sample. Calls come from the whole dose curve; as a rule, active = well fitted curve in the direction sought with a large enough effect; inconclusive = small, poorly fitted or top-dose-only effect, or another doubt; inactive = no such curve, though single readings can be large; an effect the other way counts as inactive or inconclusive.

SMILES | IMPase Li inh | NPSR antag | ERK EGF block | others
C=CCN1C(=O)NC(=O)/C(=C/C=C/c2ccccc2)C1=O | – | – | 22.4µM
O=C(c1ccccc1)[C@H]1[C@H](c2ccccc2[N+](=O)[O-])N1C1CCCCC1 (some centres not stated) | – | · | ·
CNc1ccc2oc(C[C@H]3O[C@@]4(CC[C@H]3C)O[C@H]([C@H](C)C(=O)c3ccc[nH]3)[C@H](C)C[C@H]4C)nc2c1C(=O)O | – | 7.94µM | 14.1µM!
N[C@H](Cc1ccc2oc3cc(=O)c4ccccc4c-3nc2c1)C(=O)O | – | · | ·
Cc1nc2c(=O)n(C)c(=O)nc-2n(C)n1 | – | ? | – | c-Raf inh=?;MEK inh=?
c1ccc(CCN2CCCCCC2)nc1 | – | · | ·
CC(=O)[O-].CC(=O)[O-].O.O.O.[Pb+2] | – | · | ·
Cc1cc([N+](=O)[O-])c2ccccc2[n+]1[O-] | · | 10µM | –
Nc1c(C(=O)NC2CCCC2)c2nc3ccccc3nc2n1CC1CCCO1 (configuration not stated) | · | 12.6µM | ·
Nc1c(C(=O)NCC2CCCO2)c2nc3ccccc3nc2n1Cc1ccco1 (configuration not stated) | · | – | –
O=c1c2ccccc2nc(-c2ccccc2)n1-n1cccc1 | – | – | ·
CCn1nc(-c2ccccc2)nc2c(=O)n(C)c(=O)nc1-2 | – | 3.98µM | – | c-Raf inh=?;MEK inh=0.631µM
Cn1nc(-c2ccccc2)nc2c(=O)n(C)c(=O)nc1-2 | · | · | · | c-Raf inh=?;MEK inh=0.708µM
Cc1ccccc1[N+](=O)[O-] | – | · | ·
CC(=O)OC1=CC2=CC[C@H]3[C@H]4CCC(=O)[C@@]4(C)CC(=O)[C@]3(S)[C@]2(C)CC1 | – | · | ·
C=C(Cl)CCl | – | · | ·
CCOP(=S)(OCC)SCSC(C)(C)C | – | · | ·
CS(=O)(=O)O[C@H]1CN2CCC1CC2 | – | · | ·
CNc1ccc2oc(C[C@@H]3OC4(CC[C@@H]3C)O[C@H]([C@@H](C)C(=O)c3ccc[nH]3)[C@H](C)C[C@H]4C)nc2c1C(=O)O (some centres not stated) | – | · | ·
CCCCC/C=C\C/C=C\C/C=C\C/C=C\CCCC(=O)N(Cc1ccc(O)c(Cl)c1)Cc1ccc(O)c(Cl)c1 | – | · | ·
Nn1cnnc1 | – | · | ·
O=C(O)[C@H]1[O][Sb][O][C@@H](C(=O)O)C1O (some centres not stated) | – | · | ·
O=C(O)C[C@H]1NCc2cc3ccccc3nc21 | – | · | ·
CCCOC(=O)[C@@H]1[C@@H](C(=O)O)[C@H]2CC[C@@H]1O2 | – | · | ·
Cc1ccc2c(c1)=NC(=O)/C(=C/c1c(O)[nH]c(=O)[nH]c1=O)C=2 | · | – | –
SMILES | IMPase Li inh | NPSR antag | ERK EGF block | others
COc1ccc(-c2nc3ccccc3c(=O)n2-c2ccc(OC)cc2)cc1 | – | – | –
Cn1cc[n+](C)c1P(=S)(c1ccccc1)c1ccccc1 | – | 5.01µM | –
O=c1[nH]c(O)c(/C=C2/C=CC(c3cc(Cl)ccc3Cl)=N2)c(=O)[nH]1 | · | ? | 28.2µM
CC[N+](=O)[O-] | – | · | ·
CC(=O)O[C@H]1CC[C@H]2[C@@H]3CCC4=C[C@@H](C5SCCS5)[C@H](OC(C)=O)C[C@]4(C)[C@H]3CC[C@@]12C | – | · | ·
CN(C)[C@@H]1C(=O)C(C(N)=O)=C(O)[C@]2(O)C(=O)C3=C(O)c4c(O)ccc(Cl)c4[C@](C)(O)[C@H]3C[C@@H]12 | – | · | –
O=C1NC(=O)N(CCc2ccc(F)cc2)C(=O)/C1=C\C=C\c1ccccc1 | – | – | –
